Results taken from PubChem BioAssay (Tox21).
Results filed as inconclusive are left out. A call without a number means that no potency is given here. Active and inactive are the calls of the source. Unless noted, the call rests on the fitted dose curve; in most records, active means well fitted curve in the direction sought with a large enough effect in the repeat runs; inconclusive means weak or mixed curves; inactive means no such curve, though single readings can be large; an effect the other way counts as inactive or inconclusive.

Legend:
[1] = qHTS assay for identifying genotoxic compounds that show differential cytotoxicity against isogenic chicken DT40 cell lines with known DNA damage response pathways - wild type cell line (AID 743012); details: DT40 wild type chicken cells viability, CellTiter-Glo, 40 h; series mostly up to 68.4 µM; further: nearly all actives have a fitted effect of over 60% in size; further: potency means the concentration at half of the fitted maximal effect
Procedure, shortened: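 Using parental DT40 (300 cells/well), compounds delivered in DMSO incubate 40 h at 37 C/5% CO2. CellTiter-Glo reagent then stands 30 min at room temperature, and luminescence gives cell viability.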

[2] = qHTS assay for identifying genotoxic compounds that show differential cytotoxicity against isogenic chicken DT40 cell lines with known DNA damage response pathways - Rev3 mutant cell line (AID 743014); details: chicken DT40 Rev3-/- viability, CellTiter-Glo, 40 h; series mostly up to 68.4 µM; further: nearly all actives have a fitted effect of over 55% in size; further: potency means the concentration at half of the fitted maximal effect
[3] = qHTS assay to identify small molecule antagonists of the thyroid receptor (TR) signaling pathway - cell viability counter screen (AID 743064); details: GH3.TRE-Luc viability, CellTiter-Fluor, 24 h; series mostly up to 70.3 µM; further: nearly all actives have a fitted effect of over 50% in size; further: potency means the concentration at half of the fitted maximal effect
Procedure, shortened: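 Viability of T3-stimulated (1 nM final) GH3.TRE-Luc cells is measured by CellTiter-Fluor fluorescence after 23.5 h compound exposure at 37 °C plus 30 min reagent incubation.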

[4] = system: thyroid hormone receptor (rat, GH3 cells); assay: qHTS assay to identify small molecule agonists of the thyroid receptor (TR) signaling pathway (AID 743066; calls by dose curve); details: GH3.TRE-Luc cells, TR agonist luciferase, 24 h; series mostly up to 83.9 µM
[5] = target: Estrogen receptor (Homo sapiens) (UniProt P03372); assay: qHTS assay to identify small molecule antagonists of the estrogen receptor alpha (ER-alpha) signaling pathway (AID 743069; active means well fitted curve in the direction sought with a large enough effect in the signal ratio in the repeat runs, not every such curve was filed as active; the % refers to the signal ratio); details: HEK293 ER-alpha-UAS-bla, beta-lactamase ratio, antagonist mode; series mostly up to 69.4 µM
Procedure, shortened: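 HEK293 ER-alpha-UAS-bla GripTite cells, held overnight in 2% charcoal-stripped FBS, 5,000 cells/well, preincubated 4 h, then compound plus 17beta-estradiol for 18 h at 37C. Beta-lactamase read by LiveBLAzer B/G FRET substrate, 2 h at room temperature.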

[6] = target: Estrogen receptor (Homo sapiens) (UniProt P03372); assay: qHTS assay to identify small molecule agonists of the estrogen receptor alpha (ER-alpha) signaling pathway (AID 743075; calls by dose curve); details: HEK293 ER-alpha-UAS-bla, beta-lactamase FRET ratio, 18 h; series mostly up to 70.1 µM
[7] = target: Estrogen receptor (Homo sapiens) (UniProt P03372); assay: qHTS assay to identify small molecule agonists of the estrogen receptor alpha (ER-alpha) signaling pathway using the BG1 cell line (AID 743079); details: BG1Luc4E2 cells, ERE-luciferase agonist, 22 h; series mostly up to 70.3 µM; further: nearly all actives have a fitted effect of over 20% in size
[8] = qHTS assay to identify small molecule antagonists of the estrogen receptor alpha (ER-alpha) signaling pathway using the BG1 cell line (AID 743080; calls by dose curve;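 further: BG1 cells stimulated with 17beta-estradiol alongside compound; nearly all actives have a fitted effect of over 25% in size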); details: BG1Luc4E2 ERE-luciferase antagonist mode, luminescence; series mostly up to 70.3 µM
Procedure, shortened: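 Luminescence from a 4×ERE-luciferase reporter in BG1-Luc-4E2 cells served as read-out. Cells, pre-cultured 5 days in stripped-serum phenol-red-free medium, were exposed to compound with 17beta-estradiol co-stimulation for 21.5 h at 37 C.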

[9] = qHTS assay to identify small molecule antagonists of the estrogen receptor alpha (ER-alpha) signaling pathway using the BG1 cell line - cell viability counter screen (AID 743081); details: BG1Luc4E2 viability, CellTiter-Fluor, 22 h; series mostly up to 70.3 µM;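 further: compound given together with 17beta-estradiol as the ER stimulus; nearly all actives have a fitted effect of over 45% in size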
[10] = qHTS assay to identify aromatase inhibitors - cell viability counter screen (AID 743084); details: MCF-7 aro ERE viability, CellTiter-Fluor, 24 h; series mostly up to 70.3 µM;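 further: cells stimulated with testosterone during compound exposure; nearly all actives have a fitted effect of over 55% in size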; further: potency means the concentration at half of the fitted maximal effect
[11] = qHTS assay to identify small molecule antagonists of the androgen receptor (AR) signaling pathway - cell viability counter screen (AID 743033; further: nearly all actives have a fitted effect of over 45% in size; further: potency means the concentration at half of the fitted maximal effect); details: AR-bla HEK293 viability, CellTiter-Glo luminescence, 16 h; series mostly up to 58.5 µM
[12] = target: Androgen receptor (Homo sapiens) (UniProt P10275); assay: qHTS assay to identify small molecule agonists of the androgen receptor (AR) signaling pathway using the MDA cell line (AID 743040; further: nearly all actives have a fitted effect of over 20% in size); details: MDA-kb2 AR-luc cells, MMTV luciferase, 16 h; series mostly up to 70.3 µM
Procedure, shortened: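 MDA-kb2 breast carcinoma cells carrying MMTV-luciferase (responsive to AR and GR), plated 5 h then treated 16 h with compounds at 37C, 0% CO2. Read-out was ONE-Glo luminescence after 30 min at room temperature.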

[13] = target: Androgen receptor (Homo sapiens) (UniProt P10275); assay: qHTS assay to identify small molecule antagonists of the androgen receptor (AR) signaling pathway using the MDA cell line (AID 743042; further: nearly all actives have a fitted effect of over 55% in size); details: MDA-kb2 AR-luc, MMTV luciferase, R1881 antagonist, 16 h; series mostly up to 70.3 µM
Procedure, shortened: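 MDA-kb2 breast carcinoma cells carrying MMTV-luciferase (AR/GR responsive) were co-treated with compounds and the agonist R1881 for 16 h at 37C. Inhibition read as ONE-Glo luminescence; CellTiter-Fluor fluorescence measured in parallel for cytotoxicity.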

[14] = qHTS assay to identify small molecule antagonists of the thyroid receptor (TR) signaling pathway (AID 743065); details: GH3.TRE-Luc, T3-stimulated luciferase inhibition, 23.5 h; series mostly up to 70.3 µM; further: nearly all actives have a fitted effect of over 55% in size; further: potency means the concentration at half of the fitted maximal effect
Procedure, shortened: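 GH3.TRE-Luc rat pituitary cells (two TREs driving luciferase) were dosed with compound, then stimulated with 1 nM T3 (final) for 23.5 h at 37 C. ONE-Glo luminescence was the read-out, with CellTiter-Fluor fluorescence as the cytotoxicity counter-screen.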

[15] = qHTS assay to identify small molecule antagonists of the estrogen receptor alpha (ER-alpha) signaling pathway - cell viability counter screen (AID 743074; calls by dose curve;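 further: HEK293 cells carrying ER-alpha-UAS-bla reporter stimulated with 17beta-estradiol; nearly all actives have a fitted effect of over 45% in size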); details: ERalpha-bla HEK293 viability, CellTiter-Glo luminescence, 18 h; series mostly up to 69.4 µM
[16] = target: Aromatase (Homo sapiens) (UniProt P11511); assay: qHTS assay to identify aromatase inhibitors (AID 743083); details: MCF-7 aro ERE, testosterone-driven ERE luciferase, 24 h; series mostly up to 70.3 µM; further: nearly all actives have a fitted effect of over 55% in size; further: potency means the concentration at half of the fitted maximal effect
[17] = qHTS assay to identify small molecule antagonists of the androgen receptor (AR) signaling pathway using the MDA cell line - cell viability counter screen (AID 743041; further: nearly all actives have a fitted effect of over 45% in size); details: MDA-kb2 viability, CellTiter-Fluor, 16 h, cells co-treated with R1881 androgen agonist; series mostly up to 70.3 µM
Procedure, shortened: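 MDA-kb2 AR-luc cells (MMTV-luciferase, AR/GR responsive) treated with compounds plus R1881 agonist for 16 h at 37C. CellTiter-Fluor added at 15.5 h; fluorescence read after 30 min in the same wells.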

Chain of Estrogen receptor (Homo sapiens) (P03372 whole entry, looked up): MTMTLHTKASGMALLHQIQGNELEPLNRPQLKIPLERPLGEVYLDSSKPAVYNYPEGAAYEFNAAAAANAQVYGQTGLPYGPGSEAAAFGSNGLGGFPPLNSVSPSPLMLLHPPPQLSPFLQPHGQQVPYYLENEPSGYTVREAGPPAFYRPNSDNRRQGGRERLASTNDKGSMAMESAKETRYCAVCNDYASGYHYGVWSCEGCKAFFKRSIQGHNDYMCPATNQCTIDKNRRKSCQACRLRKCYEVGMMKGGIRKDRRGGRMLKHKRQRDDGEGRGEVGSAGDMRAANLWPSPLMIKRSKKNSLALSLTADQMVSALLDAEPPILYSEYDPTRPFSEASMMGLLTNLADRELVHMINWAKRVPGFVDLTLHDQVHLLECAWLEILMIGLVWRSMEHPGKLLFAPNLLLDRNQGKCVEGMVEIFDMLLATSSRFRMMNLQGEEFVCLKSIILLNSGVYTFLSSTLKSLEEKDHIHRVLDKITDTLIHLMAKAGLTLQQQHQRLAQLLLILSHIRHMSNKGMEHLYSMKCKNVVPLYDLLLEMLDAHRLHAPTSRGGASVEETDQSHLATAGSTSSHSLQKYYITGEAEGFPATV
Chain of Aromatase (Homo sapiens) (P11511 whole entry, looked up): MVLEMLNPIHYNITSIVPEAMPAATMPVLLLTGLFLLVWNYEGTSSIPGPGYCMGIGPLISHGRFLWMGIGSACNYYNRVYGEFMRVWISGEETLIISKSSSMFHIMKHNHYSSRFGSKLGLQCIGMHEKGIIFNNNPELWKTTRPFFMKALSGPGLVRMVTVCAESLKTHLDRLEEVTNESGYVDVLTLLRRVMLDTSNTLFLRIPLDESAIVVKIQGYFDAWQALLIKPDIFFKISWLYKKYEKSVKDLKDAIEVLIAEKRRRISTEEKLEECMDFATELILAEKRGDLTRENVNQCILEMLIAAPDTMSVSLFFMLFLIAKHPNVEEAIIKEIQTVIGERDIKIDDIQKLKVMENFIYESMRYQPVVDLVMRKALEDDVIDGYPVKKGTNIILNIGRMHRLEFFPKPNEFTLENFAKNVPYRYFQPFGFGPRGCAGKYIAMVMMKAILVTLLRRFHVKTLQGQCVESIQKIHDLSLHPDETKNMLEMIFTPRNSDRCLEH
Chain of Androgen receptor (Homo sapiens) (P10275 whole entry, looked up): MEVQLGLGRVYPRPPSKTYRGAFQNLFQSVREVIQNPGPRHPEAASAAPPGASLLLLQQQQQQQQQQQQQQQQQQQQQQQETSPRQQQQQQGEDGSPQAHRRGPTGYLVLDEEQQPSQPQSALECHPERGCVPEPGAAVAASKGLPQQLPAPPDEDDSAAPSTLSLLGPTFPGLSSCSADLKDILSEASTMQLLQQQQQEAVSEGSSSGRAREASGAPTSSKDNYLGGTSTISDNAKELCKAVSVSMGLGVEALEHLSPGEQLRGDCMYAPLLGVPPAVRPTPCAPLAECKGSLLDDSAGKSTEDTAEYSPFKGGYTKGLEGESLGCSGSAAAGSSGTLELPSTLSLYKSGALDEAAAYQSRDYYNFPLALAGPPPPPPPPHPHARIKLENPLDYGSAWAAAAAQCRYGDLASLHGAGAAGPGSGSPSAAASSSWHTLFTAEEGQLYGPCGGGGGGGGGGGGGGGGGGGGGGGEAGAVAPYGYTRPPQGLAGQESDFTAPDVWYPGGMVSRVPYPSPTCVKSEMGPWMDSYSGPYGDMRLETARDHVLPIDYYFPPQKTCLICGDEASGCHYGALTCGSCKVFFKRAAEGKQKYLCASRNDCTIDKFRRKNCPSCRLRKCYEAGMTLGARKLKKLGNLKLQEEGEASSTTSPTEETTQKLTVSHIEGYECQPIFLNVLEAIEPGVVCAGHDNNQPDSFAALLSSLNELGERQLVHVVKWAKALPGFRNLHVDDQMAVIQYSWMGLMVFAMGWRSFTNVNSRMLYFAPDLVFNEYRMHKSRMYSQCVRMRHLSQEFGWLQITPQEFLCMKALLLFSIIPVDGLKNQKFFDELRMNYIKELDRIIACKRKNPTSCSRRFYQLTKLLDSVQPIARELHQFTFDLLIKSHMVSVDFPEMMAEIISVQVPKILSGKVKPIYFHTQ

CCCCCCCCCCCCBr
Potency [1]: 27.3 µM (active)
Potency [2]: 13.7 µM (active)
Potency [3]: inactive
outcome [4]: inactive
Potency [5]: inactive
Potency [6]: inactive
Potency [7]: inactive
Potency [8]: inactive
Potency [9]: inactive
Potency [10]: inactive

O=C(NC(=O)c1c(F)cccc1F)Nc1cc(Cl)c(OC(F)(F)C(F)F)c(Cl)c1
Potency [1]: inactive
Potency [2]: inactive
Potency [11]: inactive
Potency [12]: inactive
Potency [13]: inactive
Potency [3]: inactive
Potency [14]: inactive
outcome [4]: inactive
Potency [5]: inactive
Potency [15]: inactive
Potency [6]: inactive
Potency [9]: inactive
Potency [16]: inactive
Potency [10]: inactive

N#CCCC(Br)(C#N)CBr (stereo unspecified)
Potency [1]: 4.33 µM (active)
Potency [2]: 6.11 µM (active)
Potency [11]: 24.5 µM (active)
Potency [3]: 15.4 µM (active)
Potency [14]: 13.7 µM (active)
outcome [4]: inactive
Potency [5]: inactive
Potency [15]: inactive
Potency [6]: inactive
Potency [7]: inactive
Potency [8]: inactive
Potency [9]: inactive
Potency [16]: 24.3 µM (active)
Potency [10]: 27.3 µM (active)

c1ccc(OCC2CO2)cc1 (stereo unspecified)
Potency [17]: inactive
Potency [3]: inactive
Potency [14]: inactive
outcome [4]: inactive
Potency [15]: inactive
Potency [9]: inactive
Potency [16]: inactive
Potency [10]: inactive
